Test results published in PubChem BioAssay (NCATS).
Results filed as inconclusive are left out. Active and inactive are the calls of the source. The call rests on the fitted dose curve; in most records, active means well fitted curve in the direction sought with a large enough effect; inconclusive means small, poorly fitted or top-dose-only effect, or another doubt; inactive means no such curve, though single readings can be large; an effect the other way counts as inactive or inconclusive.

Legend:
[1] = qHTS of pediatric cancer cell lines to identify multiple opportunities for drug repurposing: Primary screen for control Hh wild type fibroblast cells (AID 1347106); further: nearly all actives have a fitted effect of over 55% in size
In short: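 Viability after 48 h compound treatment at 37C, 500-1,000 cells/well, read as ATP luminescence with CellTiter-Glo. Primary screens used 11-point (MIPE, 0.78 nM-46 µM) or 8-point (NPC, 0.59 nM-46 µM) final concentrations; follow-up screens used 11-point dilutions.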

[2] = qHTS of pediatric cancer cell lines to identify multiple opportunities for drug repurposing: Primary screen for Rh30 cells (AID 1347107); further: nearly all actives have a fitted effect of over 75% in size
In short: (§1)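 Cells (500-1,000/well) in growth media were settled 5 h at 37 degrees C, then given compounds for 48 h. Viability was read as CellTiter-Glo luminescence. Primary runs used MIPE at 11 points (0.78 nM-46 µM) and NPC at 8 points (0.59 nM-46 µM); follow-ups used 11 points.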

[3] = qHTS of pediatric cancer cell lines to identify multiple opportunities for drug repurposing: Primary screen for Rh41 cells (AID 1347108); further: nearly all actives have a fitted effect of over 70% in size
In short: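 CRCs from 8- or 11-point titrations (lowest final 0.59 nM NPC, 0.78 nM MIPE). Cell viability: CellTiter-Glo after 48 h incubation, 15 min room-temperature development, luminescence imaging.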

[4] = qHTS of pediatric cancer cell lines to identify multiple opportunities for drug repurposing: Confirmatory screen for NB1643 cells (AID 1347109); further: nearly all actives have a fitted effect of over 45% in size
In short: as §1

[5] = qHTS of pediatric cancer cell lines to identify multiple opportunities for drug repurposing: Confirmatory screen for A673 cells (AID 1347110);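 further: cells exposed to compound for 48 h before the viability read; nearly all actives have a fitted effect of over 65% in size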
In short: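 Concentration-response curves came straight from titrations: 11 points (0.78 nM to 46 µM) for MIPE and several concentrations (0.59 nM to 46 µM) for NPC in primary, 11 points in follow-up. Readout: ATP luminescence at 48 h.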

[6] = qHTS of pediatric cancer cell lines to identify multiple opportunities for drug repurposing: Confirmatory screen for SK-N-MC cells (AID 1347111);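 further: cells exposed to compound for 48 h before the readout; nearly all actives have a fitted effect of over 70% in size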
In short: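 Metabolically active cells were quantified by ATP-dependent luminescence (CellTiter-Glo, 15 min at room temperature) following 48 h treatment. Cells had been plated at 500-1,000 per well and settled for 5 h beforehand.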

[7] = qHTS of pediatric cancer cell lines to identify multiple opportunities for drug repurposing: Confirmatory screen for LAN-5 cells (AID 1347113); further: nearly all actives have a fitted effect of over 65% in size
In short: as §1

[8] = qHTS of pediatric cancer cell lines to identify multiple opportunities for drug repurposing: Confirmatory screen for DAOY cells (AID 1347114); further: nearly all actives have a fitted effect of over 65% in size
In short: (§2)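 Viability measured as metabolically active cells via CellTiter-Glo luminescence following 48 hours of compound exposure, 11-point dilutions in confirmatory testing. 500-1,000 cells/well plated 5 hours before dosing; controls were DMSO and 2.3 µM bortezomib.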

[9] = qHTS of pediatric cancer cell lines to identify multiple opportunities for drug repurposing: Confirmatory screen for NB-EBc1 cells (AID 1347115);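 further: cells exposed to compound for 48 h before the viability read; nearly all actives have a fitted effect of over 45% in size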
In short: as §1

[10] = qHTS of pediatric cancer cell lines to identify multiple opportunities for drug repurposing: Confirmatory screen for BT-37 cells (AID 1347117); further: nearly all actives have a fitted effect of over 55% in size
In short: as §1

[11] = qHTS of pediatric cancer cell lines to identify multiple opportunities for drug repurposing: Confirmatory screen for TC32 cells (AID 1347118);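 further: cells exposed to compound for 48 h before the read; nearly all actives have a fitted effect of over 65% in size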
In short: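 TC32 cells, 500-1,000/well in growth medium, compound-treated 48 h at 37 °C; viability from CellTiter-Glo luminescence. Primary screen: MIPE 11-point (0.78 nM–46 µM final), NPC 8-point (0.59 nM–46 µM final); confirmatory at 11-point dilutions.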

[12] = qHTS of pediatric cancer cell lines to identify multiple opportunities for drug repurposing: Confirmatory screen for MG 63 (6-TG R) cells (AID 1347119); further: nearly all actives have a fitted effect of over 55% in size
In short: as §1

[13] = qHTS of pediatric cancer cell lines to identify multiple opportunities for drug repurposing: Confirmatory screen for control Hh wild type fibroblast cells (AID 1347121); further: nearly all actives have a fitted effect of over 70% in size
In short: as §1

[14] = qHTS of pediatric cancer cell lines to identify multiple opportunities for drug repurposing: Confirmatory screen for Rh41 cells (AID 1347123);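 further: 48 h compound exposure; nearly all actives have a fitted effect of over 60% in size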
In short: as §1

[15] = qHTS of pediatric cancer cell lines to identify multiple opportunities for drug repurposing: Confirmatory screen for Rh30 cells (AID 1347126); further: nearly all actives have a fitted effect of over 55% in size
In short: as §1

[16] = qHTS of pediatric cancer cell lines to identify multiple opportunities for drug repurposing: Confirmatory screen for U-2 OS cells (AID 1347122); further: nearly all actives have a fitted effect of over 65% in size
In short: as §1

[17] = qHTS of pediatric cancer cell lines to identify multiple opportunities for drug repurposing: Confirmatory screen for RD cells (AID 1347124)
In short: as §1

[18] = qHTS of pediatric cancer cell lines to identify multiple opportunities for drug repurposing: Confirmatory screen for Rh18 cells (AID 1347125); further: nearly all actives have a fitted effect of over 55% in size
In short: as §1

[19] = qHTS of pediatric cancer cell lines to identify multiple opportunities for drug repurposing: Confirmatory screen for BT-12 cells (AID 1347112); further: nearly all actives have a fitted effect of over 55% in size
In short: as §1

[20] = qHTS of pediatric cancer cell lines to identify multiple opportunities for drug repurposing: Confirmatory screen for SJ-GBM2 cells (AID 1347116); further: nearly all actives have a fitted effect of over 60% in size
In short: as §2

Measured: Potency
Potency means the concentration at half of the fitted maximal effect.

COc1cccc2c(NCc3ccccc3)nc(-n3c(N)nc4ccccc43)nc12
inactive: [1]
active: [2] 14.8 µM | [3] 18.7 µM | [4] 7.37 µM | [5] 7.37 µM | [6] 7.37 µM | [7] 9.27 µM | [8] 2.33 µM | [9] 8.27 µM | [10] 7.37 µM | [11] 7.37 µM | [12] 5.85 µM | [13] 9.27 µM | [14] 0.208 µM | [15] 0.0465 µM

O=C(Nc1cn[nH]c1-c1nc2ccc(CN3CCOCC3)cc2[nH]1)NC1CC1
active: [1] 10.5 µM | [6] 1.65 µM
not listed: [3] | [4] | [11] | [19] | [20]
inactive: all other assays above

C=CC(=O)N1CCC[C@@H](n2nc(-c3ccc(Oc4ccccc4)cc3)c3c(N)ncnc32)C1
active: [2] 11.8 µM | [6] 5.85 µM | [11] 7.37 µM | [14] 14.7 µM | [15] 10.4 µM
inactive: [1] | [19] | [20] | [13] | [17]

CCN1CCN(CC(=O)Nc2ccc(-c3cccc4c(=O)cc(N5CCOCC5)oc34)c3sc4ccccc4c23)CC1
active: [3] 1.66 µM
inactive: [1]

COc1cc2c(Oc3ccc(NC(=O)C4(C(=O)Nc5ccc(F)cc5)CC4)cc3F)ccnc2cc1OCCCN1CCOCC1
active: [1] 26.4 µM | [2] 5.9 µM | [3] 4.69 µM | [4] 5.22 µM | [5] 2.33 µM | [6] 3.69 µM | [8] 11.7 µM | [9] 13.1 µM | [20] 5.22 µM | [10] 10.4 µM | [11] 1.85 µM | [12] 7.37 µM | [13] 20.8 µM | [16] 8.27 µM | [14] 7.37 µM | [17] 10.4 µM | [18] 7.37 µM

COCCOc1ccc2c(c1)ncn2-c1ccc2cccc(N3CCC(N)CC3)c2n1
active: [3] 23.5 µM
inactive: [1]

COC(=O)[C@]12CCC(C)(C)C[C@@H]1[C@@H]1C(=O)C=C3[C@@]4(C)C=C(C#N)C(=O)C(C)(C)[C@@H]4CC[C@@]3(C)[C@]1(C)CC2
active: [1] 5.9 µM | [2] 1.48 µM | [3] 1.18 µM | [4] 3.29 µM | [5] 1.65 µM | [6] 3.69 µM | [19] 7.37 µM | [8] 2.33 µM | [20] 4.14 µM | [10] 3.69 µM | [11] 3.29 µM | [12] 4.65 µM | [13] 7.37 µM | [16] 2.08 µM | [14] 2.33 µM | [17] 1.65 µM | [18] 5.22 µM | [15] 3.29 µM

C=CC(=O)Nc1cccc(Oc2nc(Nc3ccc(N4CCN(C)CC4)cc3)ncc2Cl)c1
active: [1] 16.6 µM | [2] 18.7 µM | [4] 8.27 µM | [5] 16.5 µM | [6] 1.31 µM | [19] 16.5 µM | [7] 6.57 µM | [8] 18.5 µM | [9] 18.5 µM | [11] 1.17 µM | [12] 2.93 µM | [13] 20.8 µM | [16] 2.61 µM | [14] 2.61 µM

CNC(=O)c1c(F)cccc1Nc1nc(Nc2cc3c(cc2OC)CCN3C(=O)CN(C)C)nc2[nH]ccc12
active: [2] 2.96 µM | [3] 0.148 µM | [4] 0.465 µM | [5] 11.7 µM | [6] 0.414 µM | [9] 5.85 µM | [20] 0.928 µM | [10] 26.1 µM | [11] 0.522 µM | [12] 3.69 µM | [16] 0.928 µM | [14] 0.414 µM | [18] 14.7 µM | [15] 0.585 µM
inactive: [1]

CN1CCN(Cc2ccc(NC(=O)Nc3ccc(Oc4cc(NC(=O)C5CC5)ncn4)cc3)cc2C(F)(F)F)CC1
active: [1] 8.33 µM | [2] 20.9 µM | [3] 0.469 µM | [4] 1.85 µM | [5] 0.131 µM | [6] 0.131 µM | [7] 1.04 µM | [8] 0.522 µM | [9] 23.3 µM | [20] 1.65 µM | [10] 0.369 µM | [11] 0.165 µM | [12] 2.61 µM | [16] 0.737 µM | [14] 0.233 µM | [17] 0.414 µM | [18] 0.369 µM | [15] 2.33 µM

CC1(O)CC(c2nc(-c3ccc4ccc(-c5ccccc5)nc4c3)c3c(N)nccn23)C1 (configuration not stated)
active: [3] 0.935 µM
inactive: [1]

Nc1ccccc1NC(=O)c1ccc(CNC(=O)OCc2cccnc2)cc1
active: [1] 20.9 µM | [2] 18.7 µM | [4] 2.14 µM | [5] 13.5 µM | [6] 0.302 µM | [8] 1.91 µM | [9] 30.2 µM | [20] 13.5 µM | [10] 3.02 µM | [11] 3.02 µM | [12] 2.4 µM | [16] 0.135 µM | [14] 2.4 µM | [15] 19.1 µM
